This note sets out measurements from article PMC5700166.

Changes are numbered by the printed parent chain.

What all share (assay): protein-binding microarray (PBM); PBM: ~300 nM protein, 6 mM HEPES pH 7.8, 80 mM KCl, 0.5 mM EDTA, 0.5 mM EGTA, 6% glycerol, 35 ng/ul poly-dIdC, 1% milk, 1 h, room temperature; Ap Aiptasia and Nv Nematostella (sea anemones) / Co Capsaspora / Aq Amphimedon (sponge) / Dm Drosophila / Hu human; RHD is the Rel homology domain; high values mean tight binding
Conditions in all cases: dsDNA, one strand shown

One assay deals with T1, GST-Ap-NF-kB RHD (Exaiptasia pallida (Aiptasia), UniProt A0A913YAJ5 2-422).
T1 sequence: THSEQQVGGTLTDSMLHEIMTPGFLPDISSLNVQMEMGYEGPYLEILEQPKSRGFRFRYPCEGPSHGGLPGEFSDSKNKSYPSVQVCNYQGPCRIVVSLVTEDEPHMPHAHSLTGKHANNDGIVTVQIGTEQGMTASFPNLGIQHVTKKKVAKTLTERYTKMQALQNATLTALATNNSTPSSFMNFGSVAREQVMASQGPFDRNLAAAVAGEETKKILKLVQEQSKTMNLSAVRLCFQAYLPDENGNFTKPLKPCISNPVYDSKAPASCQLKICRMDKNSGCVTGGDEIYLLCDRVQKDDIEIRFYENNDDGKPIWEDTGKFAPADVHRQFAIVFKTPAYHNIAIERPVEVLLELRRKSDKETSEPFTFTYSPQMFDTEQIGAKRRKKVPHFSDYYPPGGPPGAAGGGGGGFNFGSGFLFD

The target of assay [1] is T2, GST-Nv-NF-kB (Cys allele) (Nematostella vectensis, UniProt E5G601 2-411).
T2 sequence: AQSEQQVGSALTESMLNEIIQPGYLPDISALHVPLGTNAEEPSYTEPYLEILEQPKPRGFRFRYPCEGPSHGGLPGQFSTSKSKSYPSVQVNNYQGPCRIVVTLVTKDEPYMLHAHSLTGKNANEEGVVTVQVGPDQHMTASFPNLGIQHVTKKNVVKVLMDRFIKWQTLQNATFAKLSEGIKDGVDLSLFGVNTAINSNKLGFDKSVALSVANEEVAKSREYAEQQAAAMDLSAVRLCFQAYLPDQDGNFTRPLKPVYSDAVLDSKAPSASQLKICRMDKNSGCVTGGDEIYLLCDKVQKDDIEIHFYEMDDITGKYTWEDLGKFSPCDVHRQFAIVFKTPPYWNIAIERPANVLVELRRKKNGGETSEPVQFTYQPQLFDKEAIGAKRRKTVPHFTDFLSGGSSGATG

The target of assay [2] is T3, GST-Nv-NF-kB (Ser allele) (Nematostella vectensis, UniProt A7UNT2 2-411).
T3 sequence: T2 sequence with Q21R, C66S, S207N, E215Q, V217A, E225K, A268E, D399E

A further assay has as its target T4, GST-Co-NF-kB (Capsaspora owczarzaki, UniProt F1ARL5 200-546).
T4 sequence: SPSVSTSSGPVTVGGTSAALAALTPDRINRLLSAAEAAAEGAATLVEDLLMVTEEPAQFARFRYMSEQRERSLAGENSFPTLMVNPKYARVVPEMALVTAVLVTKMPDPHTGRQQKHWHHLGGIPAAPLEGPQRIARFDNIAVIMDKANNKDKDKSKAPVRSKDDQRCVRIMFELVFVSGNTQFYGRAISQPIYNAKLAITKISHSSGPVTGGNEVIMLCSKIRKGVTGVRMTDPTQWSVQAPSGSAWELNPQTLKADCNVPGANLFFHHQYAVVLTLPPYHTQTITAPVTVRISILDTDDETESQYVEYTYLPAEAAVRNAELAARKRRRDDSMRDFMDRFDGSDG

A further assay addresses T5, GST-Dm-Relish (Drosophila melanogaster, UniProt Q94527 99-473).
T5 sequence: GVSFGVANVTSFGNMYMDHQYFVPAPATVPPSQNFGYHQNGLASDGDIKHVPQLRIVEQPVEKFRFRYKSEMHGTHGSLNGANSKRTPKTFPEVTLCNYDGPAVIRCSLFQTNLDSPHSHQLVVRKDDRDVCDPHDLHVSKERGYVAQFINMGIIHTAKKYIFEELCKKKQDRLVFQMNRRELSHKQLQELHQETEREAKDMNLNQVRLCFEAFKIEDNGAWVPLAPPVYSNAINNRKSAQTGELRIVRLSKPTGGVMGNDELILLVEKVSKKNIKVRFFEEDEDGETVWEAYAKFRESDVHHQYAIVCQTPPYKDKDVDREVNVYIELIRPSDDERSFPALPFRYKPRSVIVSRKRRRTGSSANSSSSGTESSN

The next assay has as its target T6, GST-Aq-NF-kB (Amphimedon queenslandica, UniProt A9Y5G7 2-389).
T6 sequence: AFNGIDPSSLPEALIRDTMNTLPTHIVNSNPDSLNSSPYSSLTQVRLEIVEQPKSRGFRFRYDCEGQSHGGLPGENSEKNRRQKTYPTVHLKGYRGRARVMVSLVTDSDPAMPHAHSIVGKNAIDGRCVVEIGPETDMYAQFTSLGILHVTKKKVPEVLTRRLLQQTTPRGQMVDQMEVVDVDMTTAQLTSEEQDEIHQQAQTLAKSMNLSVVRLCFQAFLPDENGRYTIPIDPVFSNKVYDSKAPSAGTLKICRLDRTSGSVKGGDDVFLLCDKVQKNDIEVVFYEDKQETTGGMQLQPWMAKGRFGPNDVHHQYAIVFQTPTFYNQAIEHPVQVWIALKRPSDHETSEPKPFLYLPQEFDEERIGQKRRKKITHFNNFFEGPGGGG

In the next assay the target is GST-Hu-p50 (Homo sapiens, UniProt P19838 7-356).
GST-Hu-p50, sequence (P19838 7-356): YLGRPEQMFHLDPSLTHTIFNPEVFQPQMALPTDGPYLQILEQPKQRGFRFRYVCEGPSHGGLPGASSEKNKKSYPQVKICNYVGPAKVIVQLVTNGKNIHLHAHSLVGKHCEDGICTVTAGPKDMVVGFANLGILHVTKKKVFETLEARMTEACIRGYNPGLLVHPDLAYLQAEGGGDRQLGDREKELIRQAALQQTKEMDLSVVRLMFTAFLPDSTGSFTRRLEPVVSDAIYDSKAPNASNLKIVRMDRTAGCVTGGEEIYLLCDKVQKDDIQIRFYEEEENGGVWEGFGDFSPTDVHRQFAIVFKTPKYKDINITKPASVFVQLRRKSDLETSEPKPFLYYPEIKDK

For “CCGATTAACATCAGGCGATCCCCTGATGTTAATCGGGTCTTGATTCGCTTGACGCTGCTG”, the binding signal in the assay with GST-Ap-NF-kB RHD came to 5.05 z-score; in assay [1], 4.17 z-score; in assay [2] it was 5.07 z-score; in the assay with GST-Co-NF-kB, 1.58 z-score; with GST-Dm-Relish, 6.53 z-score; with GST-Aq-NF-kB, 5.06 z-score. This sequence also registered a binding signal with GST-Hu-p50 of 3.98 z-score.
Consider “CCGATTAACATCAAACGCCCCCCTGATGTTAATCGGGTCTTGATTCGCTTGACGCTGCTG”, for which the binding signal in the assay with GST-Ap-NF-kB RHD worked out at 4.79 z-score; in assay [1], 4.46 z-score; in assay [2] it was 3.85 z-score; with GST-Co-NF-kB it was 3.84 z-score; with GST-Dm-Relish it was 4.9 z-score; with GST-Aq-NF-kB, 5.57 z-score. In the assay with GST-Hu-p50, this sequence had a binding signal of 5.03 z-score.
As to “CCGATTAACATCAGGGGGGGCAATGATGTTAATCGGGTCTTGATTCGCTTGACGCTGCTG”, the binding signal with GST-Ap-NF-kB RHD was 4.42 z-score; in assay [1] it was 3.92 z-score; in assay [2] it was 3.15 z-score; in the assay with GST-Co-NF-kB it was 4.99 z-score; with GST-Dm-Relish, 4.29 z-score; in the assay with GST-Aq-NF-kB, 3.72 z-score. Moreover, in the assay with GST-Hu-p50, the binding signal turned out to be 3.8 z-score.
On to “CCGATTAACATCAGGGATTCCCCTGATGTTAATCGGGTCTTGATTCGCTTGACGCTGCTG”, for which the binding signal with GST-Ap-NF-kB RHD was found to be 13.9 z-score; in assay [1], 13.2 z-score; in assay [2] it was 15.4 z-score; in the assay with GST-Co-NF-kB, 6.68 z-score; with GST-Dm-Relish, 11.2 z-score; with GST-Aq-NF-kB, 11.5 z-score. Further, in the assay with GST-Hu-p50, the binding signal is 8.74 z-score.
Turning to “CCGATTAACATCAAAACGTCCCCTGATGTTAATCGGGTCTTGATTCGCTTGACGCTGCTG”, the binding signal with GST-Ap-NF-kB RHD was 6.23 z-score; in assay [1], 6.41 z-score; in assay [2] it was 6.45 z-score; with GST-Co-NF-kB, 5.34 z-score; with GST-Dm-Relish, 5.03 z-score; with GST-Aq-NF-kB it was 6.19 z-score. In the assay with GST-Hu-p50, this sequence had a binding signal of 5.59 z-score.
For the sequence “CCGATTAACATCAGAATTTCCCCTGATGTTAATCGGGTCTTGATTCGCTTGACGCTGCTG”, the binding signal was 9.18 z-score with GST-Ap-NF-kB RHD; 10.1 z-score in assay [1]; 11.5 z-score in assay [2]; 8.73 z-score with GST-Co-NF-kB; 6.98 z-score with GST-Dm-Relish; 8.28 z-score with GST-Aq-NF-kB. Also, the binding signal in the assay with GST-Hu-p50 was found to be 6.93 z-score.
In the case of “CCGATTAACATCAAGAGATCCCCTGATGTTAATCGGGTCTTGATTCGCTTGACGCTGCTG”, the binding signal came to 6.49 z-score in the assay with GST-Ap-NF-kB RHD; 5.71 z-score in assay [1]; 6.22 z-score in assay [2]; 2.3 z-score with GST-Co-NF-kB; 6.47 z-score with GST-Dm-Relish; 4.97 z-score with GST-Aq-NF-kB. In the assay with GST-Hu-p50, this sequence gave a binding signal of 4.57 z-score.
For “CCGATTAACATCATTCCCGGGAATGATGTTAATCGGGTCTTGATTCGCTTGACGCTGCTG”, the binding signal was 2.49 z-score with GST-Ap-NF-kB RHD; 4.09 z-score in assay [1]; 3.45 z-score in assay [2]; 5.77 z-score in the assay with GST-Co-NF-kB; 1.81 z-score with GST-Dm-Relish; 3.95 z-score with GST-Aq-NF-kB. This sequence also returned a binding signal with GST-Hu-p50 of 2.31 z-score.
Take “CCGATTAACATCAATGGGATTTCTGATGTTAATCGGGTCTTGATTCGCTTGACGCTGCTG”: the binding signal in the assay with GST-Ap-NF-kB RHD was found to be 2.83 z-score; in assay [1], 2.72 z-score; in assay [2], 2.22 z-score; in the assay with GST-Co-NF-kB it was 1.38 z-score; in the assay with GST-Dm-Relish, 5.37 z-score; with GST-Aq-NF-kB, 2.47 z-score. In the assay with GST-Hu-p50, this sequence returned a binding signal of 2.6 z-score.
Take “CCGATTAACATCAAAATCCCGGGTGATGTTAATCGGGTCTTGATTCGCTTGACGCTGCTG”: the binding signal in the assay with GST-Ap-NF-kB RHD stood at 3.32 z-score; in assay [1] it was 2.32 z-score; in assay [2] it was 2.26 z-score; in the assay with GST-Co-NF-kB it was 1.42 z-score; with GST-Dm-Relish, 6.58 z-score; in the assay with GST-Aq-NF-kB, 3.23 z-score. The binding signal with GST-Hu-p50 came to 3.3 z-score.
On to “CCGATTAACATCAGATACTCCCCTGATGTTAATCGGGTCTTGATTCGCTTGACGCTGCTG”, for which the binding signal with GST-Ap-NF-kB RHD was determined as 5.47 z-score; in assay [1], 4.28 z-score; in assay [2] it was 4.21 z-score; with GST-Co-NF-kB, 4.31 z-score; with GST-Dm-Relish it was 1.86 z-score; with GST-Aq-NF-kB it was 4.46 z-score. Moreover, in the assay with GST-Hu-p50, the binding signal stood at 3.57 z-score.
With “CCGATTAACATCAATGTTCCCCCTGATGTTAATCGGGTCTTGATTCGCTTGACGCTGCTG”, the binding signal in the assay with GST-Ap-NF-kB RHD is 6.95 z-score; in assay [1], 6.49 z-score; in assay [2] it was 7.58 z-score; in the assay with GST-Co-NF-kB, 11 z-score; with GST-Dm-Relish, 5.32 z-score; in the assay with GST-Aq-NF-kB, 6.17 z-score. The same sequence yielded a binding signal with GST-Hu-p50 of 5.74 z-score.
As for “CCGATTAACATCAGGGGGGAACCTGATGTTAATCGGGTCTTGATTCGCTTGACGCTGCTG”, the binding signal with GST-Ap-NF-kB RHD stood at 7.52 z-score; in assay [1] it was 5.48 z-score; in assay [2], 6.89 z-score; in the assay with GST-Co-NF-kB it was 8.57 z-score; in the assay with GST-Dm-Relish it was 5.48 z-score; with GST-Aq-NF-kB, 6.03 z-score. Further, the binding signal with GST-Hu-p50 was determined as 6.02 z-score.
